# Screens deposited in PubChem BioAssay by several laboratories.
# CYP2C19 activ = human CYP2C19 activators, primary screen, biochemical, luminescence; 96,000 tested, under 10 active; Cytochrome P450 2C19 (Homo sapiens), P33261; activation factor at 5 µM; recombinant CYP2C19, luciferin-H EGE luminescence; hits give high values; 0 = fully inhibited enzyme, 1 = untreated enzyme;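 active = activation factor of at least 2 at 5 µM in the primary screen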;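 also: 0 = wells with 2.5 mM tranylcypromine and 1 = vehicle-only wells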
# Target sequence (P33261 whole entry, looked up): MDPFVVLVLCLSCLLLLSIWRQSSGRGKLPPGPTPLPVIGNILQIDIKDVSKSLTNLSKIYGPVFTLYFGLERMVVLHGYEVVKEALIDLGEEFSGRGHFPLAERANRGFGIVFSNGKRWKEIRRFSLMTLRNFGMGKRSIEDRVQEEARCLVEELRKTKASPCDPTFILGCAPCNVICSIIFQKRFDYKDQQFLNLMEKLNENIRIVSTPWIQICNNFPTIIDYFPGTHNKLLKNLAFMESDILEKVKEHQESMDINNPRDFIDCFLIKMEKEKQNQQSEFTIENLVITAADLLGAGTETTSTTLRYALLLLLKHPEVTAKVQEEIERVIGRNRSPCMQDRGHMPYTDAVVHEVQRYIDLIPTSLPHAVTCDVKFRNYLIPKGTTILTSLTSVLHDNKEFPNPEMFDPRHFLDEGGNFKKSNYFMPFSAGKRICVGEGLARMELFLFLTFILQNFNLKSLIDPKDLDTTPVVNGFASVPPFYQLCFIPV
# CYP2C9 inh = blockers of cytochrome P450 2C9 activity – biochemical, luminescence, ADME assay, primary screen; inhibition, % at 5 µM; CYP2C9 Supersomes, luciferin-H conversion; 96,000 compounds, 20% hits; AID 777, 2007; P11712;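 active = blocking of liver enzyme CYP2C9 beyond about 50% at 5 µM, limit read from the data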
# Measles CPE = compounds protecting cells from measles virus cytopathic effect, primary screen, measles RdRp inhibitor project, single point, MLSMR library, absorbance; Measles virus-infected cells, CPE protection; protection (pct of control), % at 4 µM; 140,000 compounds, 1.5% hits; AID 841, 2007; in the data active = protection mostly above about 24%, no sharp cut-off; inactive = mostly below about 26%
# CYP2C9 act = human CYP2C9 activators, primary screen, biochemical, luminescence; AID 1024, 2008; recombinant CYP2C9, luciferin-H conversion; hits give high values; factor 1 = untreated enzyme, 0 = blocked; activation factor at 5 µM; 96,000 compounds, 1.4% hits;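 active = activation factor of 2 or more for CYP2C9 at a 5 µM dose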;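 also: 0 = sulfaphenazole-blocked wells and 1 = vehicle-only wells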
# CYP2C19 inh = blockers of cytochrome P450 2C19 activity – biochemical, luminescence, ADME assay, primary screen. P33261. CYP2C19 Supersomes, luciferin-H EGE luminescence, 30 min. inhibition, % at 5 µM. 96,000 compounds, 21% hits. AID 778, 2007;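 active = CYP2C19 inhibition above a set limit at 5 µM in the primary screen, cut at about 50% in these data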;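 also: plate controls were negative control wells for no effect and 2.5 mM tranylcypromine positive control for full effect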
# The depositor's hits bear a star; . = no result given. In the library only some 22% were active in any assay of this set; here they are far more common.
SMILES,CYP2C19 activ,CYP2C9 inh,Measles CPE,CYP2C9 act,CYP2C19 inh
c1ccc(COc2cccc(CNn3cnnc3)c2)cc1,0.5,9,8,0.9,50*
CC(C)(C)c1ccc(C(=O)CC(=O)c2cc(Cl)ccc2O)cc1,0.4,60*,20,0.4,57*
CC1Cc2ccccc2N1Cc1nc2scc(-c3cccs3)c2c(=O)[nH]1 (configuration not stated),0.3,95*,20,0,75*
Cc1cc(C)n2cc(CSc3nc4ccccc4s3)nc2n1,.,.,3,.,.
O=C1CC(c2ccccc2)Cc2nc(NCc3ccco3)ncc21 (configuration not stated),0.5,51*,4,0.5,45
C#CCn1c(S(=O)(=O)Cc2ccc(OC)cc2)nc(-c2ccccc2)c1-c1ccccc1,0.4,82*,13,0.2,64*
CCOC(=O)c1cc(-c2nnc(SCC(=O)Nc3ccc(F)cc3)o2)c(C)nc1C,0.8,51*,4,0.5,20
CCOC(=O)C1=C(C)N=C2SCCC(=O)N2[C@@H]1/C=C/c1ccccc1,0.7,50,16,0.5,33
Cc1cc(Cl)c(OCCCN2CCCCC2)c(Br)c1,.,.,4,.,.
COc1cccc(CSc2nc3ccccc3[nH]2)c1,.,.,7,.,.
Cc1cccc(NC(NC(=O)c2ccccc2[N+](=O)[O-])C(Cl)(Cl)Cl)c1 (configuration not stated),.,.,4,.,.
COC(=O)C1(Cc2ccccc2)NC(c2ccccc2C)C2C(=O)N(c3ccc4c(c3)OCO4)C(=O)C21 (configuration not stated),.,.,19,.,.
Cc1c(C(=O)Oc2cccc3ccccc23)cnn1-c1ccccc1,0.3,40,24,0.6,67*
O=S(=O)(c1ccc2c(c1)OCCO2)N1CCC(c2nc3ccc(Cl)cc3[nH]2)CC1,0.2,-111,18,2.1*,84*
O=C(N1CCCCC1)C1(c2ccccc2)CCOCC1,0.8,9,16,0.9,22
Cc1cccc(OCC(=O)NC(Cc2ccccc2)C(=O)O)c1 (configuration not stated),.,.,7,.,.
CCOC(=O)N1CCC(N2Cc3cccc(C(=O)NCc4ccccn4)c3C2=O)CC1,0.3,95*,16,0.1,74*
Cc1ccc(C)c(N2CCN(C(=O)c3ccc(CS(=O)(=O)c4ccccc4C)o3)CC2)c1,0.7,69*,12,0.3,35
O=C(O)c1ccc(Cl)c(S(=O)(=O)NCc2ccco2)c1,1,-1,3,1,-3
COc1ccc2nc(/N=C/c3c(C)[nH]n(-c4ccc(C)cc4C)c3=O)sc2c1,.,.,10,.,.
Cc1ccccc1-c1nc2ccccc2c(=O)n1/N=C/c1ccccc1[N+](=O)[O-],0.9,10,14,0.9,9
COc1ccccc1OCC(O)Cn1nc(C)cc1C (configuration not stated),.,.,6,.,.
CC(=O)Nc1ccc(S(=O)(=O)NCC(=O)OCC(=O)NC23CC4CC(CC(C4)C2)C3)cc1,.,.,15,.,.
CCc1ccc(-c2nc(CSCC(=O)N3CCN(c4ccccn4)CC3)c(C)o2)cc1,0.6,64*,1,0.4,36
COc1ccc(C(=O)OCn2nnc3ccccc3c2=O)cc1OC,1,6,5,0.9,-1
CCCCC(=O)NCCNC(=O)c1cc(OCC(F)(F)F)ccc1OCC(F)(F)F,0.9,25,4,0.7,12
C=CCc1ccc(OCC(O)CN2CCN(Cc3ccc(Cl)cc3)CC2)c(OC)c1 (configuration not stated),.,.,19,.,.
COCCn1c(SCc2cccnc2)nnc1-c1ccco1,0.9,16,3,0.8,14
O=C(CN(CC1CCCO1)S(=O)(=O)c1ccc(S(=O)(=O)NCC2CCCO2)cc1)Nc1ccccc1 (configuration not stated),0.6,90*,4,0.1,39
